Data from PubChem BioAssay.
Calls of active or inactive are those of the source.

Key:
[1] = small molecules captured by biotinylated probe aFSTL3 – biochemical, small-molecule microarray, fluorescence 635/667, stem cell growth factor project, primary screen (AID 1064); conditions: higher = more signal;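 note: measures binding of the biotinylated anti-FSTL3 antibody to printed compounds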
[2] = binders from COS7 lysate, DM2A8 probe, primary screen, torsin A project, cell lysate, small-molecule microarray, fluorescence 635/667 (AID 1065); conditions: higher = more signal, COS7 lysate expressing mutant human TOR1A
[3] = small molecules captured by biotinylated probe aFGF2 – biochemical, small-molecule microarray, fluorescence 635/667, stem cell growth factor project, primary screen (AID 1067); conditions: higher = more signal;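 note: measures binding of biotinylated aFGF2 protein to printed compounds on slides; z-score merges feature fluorescence and signal-to-noise across triplicate slides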
[4] = small molecules captured by biotinylated probe aFGF10 – biochemical, small-molecule microarray, fluorescence 635/667, stem cell growth factor project, primary screen (AID 1071); conditions: higher = more signal;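 note: score merges 667 nm spot intensity and signal to noise from triplicate slides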
[5] = target: Neurogenic locus notch homolog protein 2 (Homo sapiens) (UniProt Q04721); test: small molecules binding Notch2 protein – biochemical, small-molecule microarray, 635 nm fluorescence, stem cell growth factors, primary screen (AID 1073); conditions: higher = more signal
[6] = target: Pro-neuregulin-1, membrane-bound isoform (Homo sapiens) (UniProt Q02297); test: small molecules binding neuregulin-1 protein – biochemical, small-molecule microarray, fluorescence 635/667, psychiatric disease protein project, primary screen (AID 1075); conditions: NRG1 binding, 635 nm fluorescence, higher = more signal;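 note: score combines 667 nm spot fluorescence with signal to noise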
[7] = system: Neuregulin-1 EGF-like domain; test: small molecules binding NRG1 EGF domain – biochemical, small-molecule microarray, 635 nm fluorescence, primary screen (AID 1081); conditions: higher = more signal;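 note: binding of the protein to compounds printed on small-molecule microarray slides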
[8] = FRG1 expression reporter modulators in myotubes – cell-based, C2C12 myotubes, firefly/Renilla luciferase, luminescence, FRG1 inhibition for FSHD, primary screen (AID 1084); conditions: FRG1 promoter luciferase, higher = more signal, called active from +8 up or from −8 down
[9] = small molecules captured by biotinylated probe aFST – biochemical, small-molecule microarray, fluorescence 635/667, stem cell growth factor project, primary screen (AID 1086); conditions: higher = more signal;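 note: score merges 667 nm fluorescence with signal-to-noise of each printed compound spot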
[10] = binders of probe aHhip on microarray, primary screen, stem cell growth factor project, biochemical, small-molecule microarray, fluorescence 635/667 (AID 1087); conditions: higher = more signal;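 note: score merges spot fluorescence at 667nm with spot signal to noise ratio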
[11] = system: PRMT1 (protein arginine N-methyltransferase 1); test: small molecules binding arginine methyltransferase PRMT1 – biochemical, small-molecule microarray, 635 nm fluorescence, primary screen (AID 1088); conditions: higher = more signal;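 note: binding of Prmt1 protein to compounds spotted on small-molecule microarray slides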
[12] = growth effects on S. cerevisiae YJM789 – YJM789 clinical isolate, OD600, 24 h, basal, primary screen (AID 1089); conditions: higher = more signal, called active from +8 up or from −8 down;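 note: growth of clinical yeast isolate S. cerevisiae YJM 789 seeded 1000 cells per well; test concentration not given here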
[13] = S. pombe growth modifiers, basal conditions – strain 972, OD600, 24 h, no modulator, primary screen (AID 1090);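 note: basal condition with compound alone and no growth modifier present; test concentration not given here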; conditions: S. pombe 972 growth, higher = more signal, called active from +8 up or from −8 down
[14] = budding yeast growth modifiers under rapamycin – strain BY4716, OD600, 96 h, primary screen (AID 1091); note: test concentration not given here; conditions: S. cerevisiae BY4716 + rapamycin, higher = more signal, called active from +8 up or from −8 down
[15] = target: Torsin-1A-interacting protein 2 (Homo sapiens) (UniProt Q8NFQ8); test: small molecules binding lysate-expressed LULL1 – cell lysate, human LULL1 lysate, 635/667 nm fluorescence, primary screen (AID 1092); conditions: small-molecule microarray, hLULL1 lysate binding, 635 nm fluorescence; higher = more signal;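 note: probe is lysate of COS7 cells overexpressing human LULL1; score merges per-feature 667 nm fluorescence with signal-to-noise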
[16] = optical density change of DRC41 E. coli – strain DRC41, OD650, 24 h, E. coli filamentation project, primary screen (AID 1093);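 note: MC1000 strain lacking acrAB efflux and sulA so SOS filamentation is blocked; test concentration not given here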; conditions: E. coli DRC41 growth, higher = more signal, called active from +8 up or from −8 down
[17] = probe aLefty2 binding to arrayed compounds – biochemical, biotinylated probe, 635/667 nm fluorescence, primary screen (AID 1094); conditions: small-molecule microarray, higher = more signal;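 note: score merges spot fluorescence near 667 nm with spot signal-to-noise ratio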
[18] = system: Noggin (protein binding on small-molecule microarray); test: small molecules binding Noggin protein – biochemical, 635/667 nm fluorescence, primary screen (AID 1095); conditions: 635 nm fluorescence, higher = more signal;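 note: score merges 667 nm feature fluorescence with signal to noise over triplicate slides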
[19] = target: Neurogenic locus notch homolog protein 3 (Homo sapiens) (UniProt Q9UM47); test: small molecules binding NOTCH3 protein – biochemical, 635/667 nm fluorescence, primary screen (AID 1096); conditions: small-molecule microarray, 635 nm fluorescence, higher = more signal
[20] = probe aEGFR binding to arrayed compounds – biochemical, biotinylated probe, 635/667 nm fluorescence, primary screen (AID 1097); conditions: small-molecule microarray, higher = more signal;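 note: probe is a biotinylated anti-EGFR antibody binding compounds printed on slides; score combines fluorescence near 667 nm and signal to noise of each spot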

Chain of Pro-neuregulin-1, membrane-bound isoform (Homo sapiens) (Q02297 whole entry, looked up, the tested form may be a part, canonical isoform): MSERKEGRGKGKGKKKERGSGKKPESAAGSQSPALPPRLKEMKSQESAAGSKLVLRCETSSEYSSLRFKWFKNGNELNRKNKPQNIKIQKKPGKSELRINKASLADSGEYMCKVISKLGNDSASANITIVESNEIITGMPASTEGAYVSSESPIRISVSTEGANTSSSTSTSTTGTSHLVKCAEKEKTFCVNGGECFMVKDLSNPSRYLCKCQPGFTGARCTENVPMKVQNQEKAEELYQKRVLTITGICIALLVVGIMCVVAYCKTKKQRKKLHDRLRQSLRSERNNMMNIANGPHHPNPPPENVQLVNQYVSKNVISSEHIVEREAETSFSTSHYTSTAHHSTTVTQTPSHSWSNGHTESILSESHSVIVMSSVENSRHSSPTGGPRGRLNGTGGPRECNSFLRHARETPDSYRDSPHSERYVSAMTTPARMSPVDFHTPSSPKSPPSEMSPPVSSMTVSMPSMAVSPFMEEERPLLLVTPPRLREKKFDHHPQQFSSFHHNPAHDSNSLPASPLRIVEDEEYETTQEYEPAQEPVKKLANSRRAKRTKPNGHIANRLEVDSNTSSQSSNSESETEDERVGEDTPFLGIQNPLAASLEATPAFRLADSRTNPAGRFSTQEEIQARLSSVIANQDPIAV
Chain of Neurogenic locus notch homolog protein 3 (Homo sapiens) (Q9UM47 whole entry, looked up): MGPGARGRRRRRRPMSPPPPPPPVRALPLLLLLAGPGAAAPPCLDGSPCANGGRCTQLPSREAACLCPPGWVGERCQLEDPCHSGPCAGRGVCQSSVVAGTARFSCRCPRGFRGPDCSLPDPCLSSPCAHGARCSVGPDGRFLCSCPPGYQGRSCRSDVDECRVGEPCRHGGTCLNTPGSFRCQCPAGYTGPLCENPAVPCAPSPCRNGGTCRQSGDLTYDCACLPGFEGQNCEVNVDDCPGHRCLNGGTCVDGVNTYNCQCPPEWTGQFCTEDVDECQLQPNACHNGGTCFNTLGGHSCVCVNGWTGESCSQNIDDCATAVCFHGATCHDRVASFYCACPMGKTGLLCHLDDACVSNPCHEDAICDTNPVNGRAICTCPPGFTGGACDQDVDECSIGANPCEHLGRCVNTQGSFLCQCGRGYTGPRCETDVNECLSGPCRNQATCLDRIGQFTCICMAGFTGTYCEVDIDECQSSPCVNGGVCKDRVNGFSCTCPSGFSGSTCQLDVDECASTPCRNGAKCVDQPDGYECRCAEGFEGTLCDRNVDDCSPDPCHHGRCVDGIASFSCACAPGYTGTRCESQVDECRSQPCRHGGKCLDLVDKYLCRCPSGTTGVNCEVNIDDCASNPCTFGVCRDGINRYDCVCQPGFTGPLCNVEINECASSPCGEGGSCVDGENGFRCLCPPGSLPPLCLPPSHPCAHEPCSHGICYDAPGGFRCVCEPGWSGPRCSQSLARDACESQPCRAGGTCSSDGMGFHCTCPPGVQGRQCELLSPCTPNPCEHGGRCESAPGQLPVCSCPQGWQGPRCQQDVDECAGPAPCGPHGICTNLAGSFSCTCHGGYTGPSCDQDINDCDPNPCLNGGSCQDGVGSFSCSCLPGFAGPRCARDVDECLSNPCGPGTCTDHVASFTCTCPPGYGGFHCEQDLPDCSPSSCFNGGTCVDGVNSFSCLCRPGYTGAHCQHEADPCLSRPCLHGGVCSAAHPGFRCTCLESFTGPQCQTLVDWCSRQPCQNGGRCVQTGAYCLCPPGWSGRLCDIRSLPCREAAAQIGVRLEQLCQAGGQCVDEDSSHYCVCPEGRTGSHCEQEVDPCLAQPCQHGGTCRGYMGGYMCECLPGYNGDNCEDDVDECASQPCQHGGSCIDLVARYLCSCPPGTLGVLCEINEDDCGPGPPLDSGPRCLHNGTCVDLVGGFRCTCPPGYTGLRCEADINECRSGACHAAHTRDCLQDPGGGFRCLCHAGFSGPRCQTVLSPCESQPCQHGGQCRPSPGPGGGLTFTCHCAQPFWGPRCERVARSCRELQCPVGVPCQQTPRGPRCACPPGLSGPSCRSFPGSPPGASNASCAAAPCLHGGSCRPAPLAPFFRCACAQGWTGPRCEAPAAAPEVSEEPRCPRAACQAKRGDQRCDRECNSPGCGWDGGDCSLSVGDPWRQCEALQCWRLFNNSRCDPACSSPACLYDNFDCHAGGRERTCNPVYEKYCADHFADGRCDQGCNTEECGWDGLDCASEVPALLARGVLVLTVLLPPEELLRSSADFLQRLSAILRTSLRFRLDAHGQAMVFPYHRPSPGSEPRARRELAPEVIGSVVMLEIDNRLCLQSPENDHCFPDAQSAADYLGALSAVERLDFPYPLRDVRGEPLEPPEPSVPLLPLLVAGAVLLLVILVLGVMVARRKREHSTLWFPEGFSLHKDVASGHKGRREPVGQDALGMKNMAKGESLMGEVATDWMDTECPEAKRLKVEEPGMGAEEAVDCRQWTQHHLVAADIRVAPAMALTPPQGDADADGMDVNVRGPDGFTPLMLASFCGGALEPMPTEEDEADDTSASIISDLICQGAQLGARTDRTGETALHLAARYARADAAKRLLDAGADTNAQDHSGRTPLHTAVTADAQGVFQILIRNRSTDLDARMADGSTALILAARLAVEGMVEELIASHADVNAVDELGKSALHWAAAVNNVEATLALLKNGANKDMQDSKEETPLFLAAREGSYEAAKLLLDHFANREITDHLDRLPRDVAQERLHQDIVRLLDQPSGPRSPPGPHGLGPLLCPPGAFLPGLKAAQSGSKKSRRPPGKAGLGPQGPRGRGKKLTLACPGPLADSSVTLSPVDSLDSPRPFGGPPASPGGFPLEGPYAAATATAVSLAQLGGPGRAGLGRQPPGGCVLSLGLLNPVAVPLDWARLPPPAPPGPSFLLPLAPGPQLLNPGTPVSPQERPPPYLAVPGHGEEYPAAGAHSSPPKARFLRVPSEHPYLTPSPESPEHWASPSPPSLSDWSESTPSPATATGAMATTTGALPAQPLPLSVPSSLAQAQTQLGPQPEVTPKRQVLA
Chain of Torsin-1A-interacting protein 2 (Homo sapiens) (Q8NFQ8 whole entry, looked up): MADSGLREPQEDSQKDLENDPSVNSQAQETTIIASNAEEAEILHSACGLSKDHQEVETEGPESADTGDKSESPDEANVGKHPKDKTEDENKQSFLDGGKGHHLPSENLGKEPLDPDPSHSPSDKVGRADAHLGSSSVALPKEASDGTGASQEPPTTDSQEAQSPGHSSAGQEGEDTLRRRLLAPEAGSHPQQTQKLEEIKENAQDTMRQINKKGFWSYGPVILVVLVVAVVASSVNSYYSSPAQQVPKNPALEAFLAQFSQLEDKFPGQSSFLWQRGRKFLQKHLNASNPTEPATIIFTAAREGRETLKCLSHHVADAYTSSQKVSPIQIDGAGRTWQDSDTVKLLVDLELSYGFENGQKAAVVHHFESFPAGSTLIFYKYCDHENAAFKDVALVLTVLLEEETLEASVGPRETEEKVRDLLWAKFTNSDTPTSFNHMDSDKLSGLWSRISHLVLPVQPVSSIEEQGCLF

SMILES	composite z-score [1]	composite z-score [2]	composite z-score [3]	composite z-score [4]	composite z-score [5]	composite z-score [6]	composite z-score [7]	z-score [8]	composite z-score [9]	composite z-score [10]	composite z-score [11]	z-score [12]	z-score [13]	z-score [14]	composite z-score [15]	z-score [16]	composite z-score [17]	composite z-score [18]	composite z-score [19]	composite z-score [20]
C[C@@H]1NC(=O)CC=C[C@@H](C)[C@@H]2C=C[C@H](O)[C@@H](COC(=O)[C@H](C)NC(=O)CC=C[C@@H](C)[C@@H]3C=C[C@H](O)[C@@H](COC1=O)O3)O2	-0.703	0.0339	-0.0511	0.216	0.0211	-0.428	-0.247	0.587 (inactive)	0.229	-0.0994	0.0027	-1.07 (inactive)	-2.24 (inactive)	-0.764 (inactive)	-0.178	0.602 (inactive)	-0.221	0.464	0.108	-0.0262
CCOC(=O)C[C@H]1[C@H](OC(=O)c2ccccc2-c2ccccc2)[C@@H](NC(=O)c2ccc(-c3ccccc3)cc2)c2cc(OCCCO)ccc2N1C(=O)Cc1ccc(OC)cc1	-0.191	-0.0021	-0.0642	0.389	0.212	-0.109	0.373	0.524 (inactive)	0.437	-0.0346	0.362	-0.39 (inactive)	-0.826 (inactive)	0.27 (inactive)	0.775	-0.857 (inactive)	-0.0435	0.19	0.266	0.0651
O=C1OCCC/C=C\[C@H]2OC34C=CCN(CCN5CCOCC5)C(=O)[C@H]3N(CCCCCO)C(=O)[C@@H]4C12 (stereo not given in full)	-0.0623	-0.658	-0.174	-0.156	-0.822	-0.179	0.65	1.48 (inactive)	-0.676	-0.226	-0.706	-0.114 (inactive)	-0.359 (inactive)	-0.824 (inactive)	-0.701	-0.763 (inactive)	-0.221	-0.987	0.0233	-0.281
C[C@H]1NC(=O)[C@@H](C)NC(=O)[C@@]23C(=O)N[C@@H](Cc4ccccc4)C2[C@H](C)[C@@]2(C)O[C@H]2C3/C=C/C/C=C\CNC1=O (stereo not given in full)	-0.372	-0.0794	-0.083	-0.167	-0.269	0.631	0.812	0.0028 (inactive)	-0.41	-0.34	-0.0842	1 (inactive)	-0.696 (inactive)	0.581 (inactive)	-0.968	2.41 (inactive)	-0.142	-0.142	-0.129	-0.131
COCCOC(=O)N1C(=O)[C@@]2(c3cc(C#CC4=CCCCC4)ccc31)[C@H](c1ccc(O)cc1)N1[C@H](c3ccccc3)[C@H](c3ccccc3)OC(=O)[C@H]1[C@@H]2C(=O)N1CCCCCCC1	2.57	-0.264	-0.06	0.0509	0.521	0.292	0.359	0.0812 (inactive)	0.547	0.294	1.57	0.2 (inactive)	-1.06 (inactive)	0.776 (inactive)	2.11	2.01 (inactive)	0.367	1.42	1.13	0.0143
CCOC(=O)C1=CCC(c2cccc3ccccc23)N(S(=O)(=O)c2ccc(C)cc2)C1 (stereo not given)	0.609	-0.0897	0.0346	0.323	1.46	1.21	1.01	-1.05 (inactive)	0.95	-0.0237	0.614	-0.109 (inactive)	1.4 (inactive)	3.55 (inactive)	1.64	-0.461 (inactive)	0.346	-0.375	0.976	0.211
COc1ccc(CCNC(=O)[C@@]2(c3ccc([N+](=O)[O-])cc3)CC(=O)N(C(C)C)[C@@H]2c2ccc(CO)cc2)cc1	0.988	-0.716	-0.116	-0.94	-1.38	1.57	0.987	-1.39 (inactive)	-0.529	-0.265	-0.383	-1.15 (inactive)	-1.2 (inactive)	-1.1 (inactive)	2.99	1.89 (inactive)	0.11	-1.2	-0.791	-0.318
O=C1NC(=O)C2C1C=CC(C(O)C=Cc1ccc([N+](=O)[O-])cc1)N2Nc1ccccn1 (stereo not given)	-0.273	0.224	0.102	0.212	1.15	-0.0777	0.966	0.126 (inactive)	-0.199	-0.226	0.403	0.459 (inactive)	1.31 (inactive)	-0.108 (inactive)	1.51	-0.298 (inactive)	0.0866	0.289	-0.135	-0.094
CC(=O)Nc1ccc([C@H]2[C@H](C)CC[C@H]3C(=O)N4[C@@H](CC[C@@H](C)[C@@H]4c4ccc(NC(C)=O)cc4)C(=O)N32)cc1	-0.508	0.482	-0.1	0.908	0.68	0.566	1.1	0.103 (inactive)	0.0863	0.132	1.53	0.817 (inactive)	-0.789 (inactive)	-0.145 (inactive)	1.63	0.987 (inactive)	-0.185	0.651	0.897	0.107
C#C[C@H](O[Si](C#Cc1ccccc1)(C(C)C)C(C)C)c1ccccc1	-0.16	-0.232	-0.0956	0.125	-0.677	-0.328	-0.305	1.15 (inactive)	-0.649	-0.233	0.0132	-22.2 (active)	-20.1 (active)	-2.8 (inactive)	0.504	-0.227 (inactive)	-0.279	-0.251	-0.406	-0.25
